Data on 75 compounds can be found in PubChem BioAssay AID588591 (National Center for Advancing Translational Sciences (NCATS), 2011).

The campaign covered roughly 390,000 compounds. About 4,700 (1.2%) were called active. About 4% were inconclusive and are not listed. This is one part of a sample in which actives are shown more often than they occur. Calls come from the whole dose curve; as a rule, active = well fitted inhibition curve with a large enough effect; inconclusive = small, poorly fitted or top-dose-only effect, or another doubt; inactive = no such curve, though single readings can be large or run the other way.
% is set by controls: 0 for no effect and ±100 for the full control effect; potency is the fitted concentration of half-maximal effect.

DNA polymerase eta (Homo sapiens), sequence (Q9Y253 whole entry, looked up): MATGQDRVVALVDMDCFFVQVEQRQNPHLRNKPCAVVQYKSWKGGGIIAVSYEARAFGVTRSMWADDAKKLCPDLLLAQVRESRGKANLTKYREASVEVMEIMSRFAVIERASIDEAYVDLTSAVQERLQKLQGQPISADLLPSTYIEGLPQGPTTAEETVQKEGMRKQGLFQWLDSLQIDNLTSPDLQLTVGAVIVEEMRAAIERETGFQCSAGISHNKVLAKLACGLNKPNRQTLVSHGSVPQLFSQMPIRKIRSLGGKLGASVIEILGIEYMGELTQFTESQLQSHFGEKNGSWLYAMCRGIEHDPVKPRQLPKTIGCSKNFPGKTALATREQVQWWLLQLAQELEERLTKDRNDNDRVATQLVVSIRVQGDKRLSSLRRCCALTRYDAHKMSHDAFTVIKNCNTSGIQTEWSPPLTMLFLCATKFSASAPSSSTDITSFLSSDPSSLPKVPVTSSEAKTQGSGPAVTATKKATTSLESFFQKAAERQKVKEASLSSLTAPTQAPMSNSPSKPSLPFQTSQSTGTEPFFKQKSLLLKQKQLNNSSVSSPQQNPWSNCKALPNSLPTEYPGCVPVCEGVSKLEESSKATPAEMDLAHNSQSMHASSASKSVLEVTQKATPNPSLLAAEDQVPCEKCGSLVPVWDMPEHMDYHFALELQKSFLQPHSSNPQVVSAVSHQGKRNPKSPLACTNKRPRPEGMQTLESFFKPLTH

The assay has as its target DNA polymerase eta (Homo sapiens) (UniProt Q9Y253). The assay can be described thus: qHTS for Inhibitors of Polymerase Eta. The note with it: recombinant Pol eta, fluorescent DNA replication assay; series mostly up to 114 µM; activity change, negative = inhibition: at the top concentration. An excerpt: The Y-family of DNA polymerases, such as Pol eta, are specifically involved in DNA repair. Pol eta copies undamaged DNA with a lower fidelity than other DNA-directed polymerases. However, it accurately replicates UV-damaged DNA; when thymine dimers are present, this polymerase inserts the complementary nucleotides in the newly synthesized DNA, thereby bypassing the lesion and suppressing the mutagenic effect of UV-induced DNA damage. […] Thus, while pol eta's (and most likely iota's) normal function is to protect humans against the deleterious consequences of DNA damage, under certain conditions they can have deleterious effects on human health. As a consequence, we propose to utilize a high throughput replication assay to identify small molecule inhibitors of pol eta. In a collaboration between the National Institute of Child Health & Human Development (NICHD) and NIH Chemical Genomics Center, a high-throughput, fluorescent screen was developed to screen the NIH Molecular Libraries Small Molecule Repository (MLSMR). This screen is used to identify inhibitors of pol eta. NIH Chemical Genomics Center [NCGC] NIH Molecular Libraries Probe Centers Network [MLPCN] MLPCN Grant: MH090825 Assay Submitter (PI): Roger Woodgate, NICHD)
Three microliters of reagents (buffer in column 3 and 4 as negative control and 10 nM Pol eta in columns 1, 2, and 5-48) were dispensed into a 1,536-well black solid-bottomed plate. Compounds (23 nL) were transferred via Kalypsys pin tool equipped with 1536-pin array. The plates were then incubated for 15 min at room temperature, and 1 µL substrate (50 nM final concentration) was added to start the reaction and kinetically read twice at 0 min and 10 min on the Viewlux reader
(In qHTS, concentration-response curves come from the screen itself.)
Regarding `Cc1cc(/C=C2/C(=O)NC(=O)N(Cc3ccco3)C2=O)c(C)n1-c1ccc(C(=O)O)cc1`, the Potency was 17.8 µM (active). As to `COc1ccc(C(=O)CC2C(=O)N(C)C(=O)N(C)C2=O)cc1`, the “activity change, negative = inhibition” value is -4.75% (inactive).

With `CCN1CCN(c2nc3c(c(=O)[nH]2)CCC3)CC1`, the “activity change, negative = inhibition” value is -11.4% (inactive). The same measure, in the same setting: in the case of `COc1ccc(C2C=C(C)Oc3c2c(=O)oc2ccccc32)cc1OC` (stereo not given) it was 1.27% (inactive). The same measure, in the same setting: in the case of `COC(=O)C1=C(c2c(C)noc2C)C[C@@H]2CC[C@H]1N2C(=O)NCc1ccc2c(c1)OCO2` it was -20.6% (inactive). Regarding `COc1cccc(N2C(=O)NC(=O)/C(=C\c3ccc([N+](=O)[O-])s3)C2=O)c1`, the Potency is 17.8 µM (active). In the case of `CCC1(CC(C)c2ccccc2)C(=O)NC(=O)NC1=O` (stereo not given), the “activity change, negative = inhibition” value was 1.04% (inactive).

For `CN1C2C=C(N(C(=O)c3ccc(Cl)cc3)c3ccccc3)CC1CC2` (stereo not given), the “activity change, negative = inhibition” value was -9.96% (inactive). In the case of `O=C1NC(=O)N(Cc2ccco2)C(=O)/C1=C\c1ccc(-c2ccc(F)cc2)o1`, the Potency was 25.1 µM (active).

For `O=C1NC(=O)C(C/C=C/c2ccccc2)C(=O)N1`, the “activity change, negative = inhibition” value was -5.62% (inactive).

`C[C@@H]1C[C@@H]2O[C@H]2/C=C\C=C\C(=O)Cc2c(Cl)c(O)cc(O)c2C(=O)O1`: the Potency is 10 µM (active).

As to `C=CC12CN(C)[C@@H]3C4CO[C@H](C[C@H]41)[C@]1(C(=O)Nc4ccccc41)[C@@H]32` (stereo not given in full), the “activity change, negative = inhibition” value was -3.38% (inactive).

Turning to `CCN(CC)C(=O)c1ccc(NC(=O)c2sccc2-c2ccccc2)cc1`, the “activity change, negative = inhibition” value was -7.87% (inactive). The same measure, in the same setting: in the case of `COc1cccc(CN2CCCC(C(=O)c3ccccc3SC)C2)c1O` (stereo not given) it was -19% (inactive); in that of `c1ccc2sc(N3CCNCC3)nc2c1`, -1.82% (inactive). For `O=C1NC(=O)N(CCc2ccc(F)cc2)C(=O)/C1=C/C=C/c1ccccc1`, the Potency was 50.1 µM (active). Turning to `C[C@@H]1CC[C@@]2(OC1)O[C@H]1C[C@H]3[C@@H]4CC=C5C[C@@H](O)[C@H](O)C[C@]5(C)C4CC[C@]3(C)[C@H]1[C@@H]2C` (stereo not given in full), the Potency is 89.1 µM (active). On to `CCOc1ccc(-c2cc(C)n3nc(C(=O)Nc4ccc(C)c(C)c4)cc3n2)cc1`, for which the Potency is 70.8 µM (active).

Consider `CC(C)c1ccc(OCC(=O)N2CCN(C)CC2)c(Br)c1`, for which the “activity change, negative = inhibition” value is 1.25% (inactive). The same measure, in the same setting: in the case of `Cc1ccnc(-n2c(C)cc(/C=C3\C(=O)NC(=S)N(C)C3=O)c2C)c1` it was -22.2% (inactive); in that of `CN(C)c1ccc(/C=C2\CC3C4CC=C5CC(O)CCC5(C)C4CCC3(C)C2=O)cc1` (stereo not given), 1.76% (inactive). In the case of `CC(=O)N1CN2CN(C(C)=O)CC(C(=O)c3ccc(Br)cc3)(C2)C1`, the “activity change, negative = inhibition” value is -12.3% (inactive). Still for that read-out and setting: then `Nc1ccc([N+](=O)[O-])cc1`, with -1.32% (inactive); and `CN(C)S(=O)(=O)c1cc(C(=O)N2CCC(C(=O)O)(c3ccccc3)CC2)ccc1Cl`, with -13.7% (inactive); and `CC[N+](CC)(CC)CCCCCCCCCC[N+](CC)(CC)CC`, with -1.02% (inactive). Regarding `Cc1ccc(-n2c(/C=C/c3cccc(C(F)(F)F)c3)nc3ccccc3c2=O)cc1`, the “activity change, negative = inhibition” value was -2.12% (inactive). The same measure, in the same setting: then `COc1ccc(-n2c(O)c(C(C)=Nc3ccc4c(c3)CCC4)c(=O)[nH]c2=O)cc1`, with -16.7% (inactive); and `C=CCN(CC=C)C(=O)Nc1ccc(OCC)cc1`, with -2.67% (inactive). On to `Cc1ccc(-n2c(C)cc(/C=C3\C(=O)NC(=O)N(C)C3=O)c2C)cc1C`, for which the Potency was 11.2 µM (active). In the case of `c1cc2c(cc1C1OCC3C(c4ccc5c(c4)OCO5)OCC13)OCO2` (stereo not given), the “activity change, negative = inhibition” value was -9.72% (inactive). Same read-out and setting: in the case of `CCN(N=Nc1nonc1OC)c1nonc1OC` it was -12.3% (inactive).

Consider `CCc1ccc(OCC(=O)N2CCN(CC(=O)Nc3ccccc3Cl)CC2)cc1`, for which the “activity change, negative = inhibition” value was -21.1% (inactive).

Take `O=C1NC(=O)N(Cc2ccco2)C(=O)/C1=C\c1cccn1CCOc1ccccc1`: the Potency was 79.4 µM (active). With `Cn1c(O)c(C=Nc2ccc3c(c2)CCC3)c(=O)n(C)c1=O`, the “activity change, negative = inhibition” value was 5.46% (inactive). On to `CC(=O)NBr`, for which the “activity change, negative = inhibition” value was 0.441% [at 57.1 µM] (inactive). Still for that read-out and setting: in the case of `c1ccc2c(c1)[I+]c1ccccc1-2` it was 0.161% [at 57.1 µM] (inactive); in that of `CCOC(=O)C1SC2(C(F)(F)C(F)F)CC1(O)c1c(c(OC)c3occc3c1OC)O2` (stereo not given), 0.0717% (inactive). The same measure, in the same setting: then `CCCCN1C2CCC1CC(OC(c1ccc(F)cc1)c1ccc(F)cc1)C2` (stereo not given), with -6.59% [at 57.1 µM] (inactive); and `CC1CCCN1CCC(C(N)=O)(c1ccccc1)c1ccccc1` (stereo not given), with -6.87% (inactive); and `CCOC(=O)C1=C(C)OC(N)=C(C(=O)OC)C12C(=O)Nc1ccc(Br)cc12` (stereo not given), with -6.19% (inactive). For the compound `Cc1c(C(=O)O)cccc1-n1c(C)cc(/C=C2\C(=O)NC(=O)N(c3ccc4c(c3)OCO4)C2=O)c1C`, the Potency is 5.01 µM (active). Turning to `CN(c1ccccc1)c1ccc([N+](=O)[O-])c2nonc12`, the “activity change, negative = inhibition” value was -2.95% (inactive). Same read-out and setting: then `CN(C)/C=C(\C=[N+](C)C)c1[nH]ncc1[N+](=O)[O-]`, with -11.4% (inactive); and `C[C@H]1CN([C@@H](C)CO)C(=O)CCCn2nncc2CO[C@H]1CN(C)C(=O)Oc1ccccc1`, with -7.47% (inactive). The same measure, in the same setting: then `Cc1ccc(CN2CCCC(C(=O)c3ccc4c(c3)OCO4)C2)cc1C` (stereo not given), with 31.1% (inactive); and `Cn1cc(C(=O)OCC(=O)N2CCCC2)c2ccccc21`, with -7.55% (inactive).

For `Cc1cccc(N2C(=O)NC(=O)/C(=C\c3cnn(-c4ccccc4)c3)C2=O)c1`, the Potency is 20 µM (active).

Turning to `CC(=NC1CCN(Cc2ccccc2)CC1)c1c(O)n(C)c(=O)n(C)c1=O`, the “activity change, negative = inhibition” value is -9.48% (inactive). The same measure, in the same setting: in the case of `O=C(Nc1ccc(Cl)cc1C(=O)c1ccccc1)c1cc(Cl)cc(Cl)c1` it was -12% (inactive); in that of `Cc1cc(C(=O)OCC(=O)Nc2c(F)cccc2F)c(C)n1C1CC1`, -8.46% (inactive). On the same count and under the same terms, then `COC(=O)N(c1ccc(OC)cc1)P1(=S)OCCC(C)O1` (stereo not given), with -7.27% (inactive). Take `CCOC(=O)C(O)(c1ccc(N)c(OC)c1)C(F)(F)F` (stereo not given): the “activity change, negative = inhibition” value is -15.8% (inactive). Still for that read-out and setting: in the case of `CCOC(=O)c1ncn2c1[C@@H]1CCCN1C(=O)c1cc(OC)ccc1-2` it was -2.57% [at 57.1 µM] (inactive); in that of `Cc1cccc(NC(=O)OC2CN3CCC2CC3)c1` (stereo not given), -12.7% (inactive); in that of `COC(=O)C1=C(c2cc3ccccc3s2)C[C@@H]2CC[C@H]1N2C(=O)NC(C)C`, -1.91% (inactive).

As for `O=C1NC(=O)N(c2ccc(F)cc2)C(=O)/C1=C/c1ccc2c(c1)CCCN2Cc1ccccc1`, the Potency was 20 µM (active).

As to `COC(=O)C(O)(c1ccc(NC(=O)c2ccco2)c(OC)c1)C(F)(F)F` (stereo not given), the “activity change, negative = inhibition” value is -12.3% (inactive). For `COc1cccc(OC)c1C(=O)NC(=S)N1C[C@H]2C[C@H](C1)c1cccc(=O)n1C2`, the “activity change, negative = inhibition” value was -12.9% (inactive). Still for that read-out and setting: in the case of `COC(=O)C1=C(c2ccc(OCc3ccccc3)cc2)C[C@@H]2CC[C@H]1N2C(=O)NCc1ccc(Cl)cc1` it was -23.3% (inactive); in that of `O=C(O)C1C2CCC(O2)C1C(=O)O` (stereo not given), -2.24% [at 57.1 µM] (inactive). For the compound `O=C1NC(=O)N(c2ccccc2)C(=O)/C1=C/c1ccc([N+](=O)[O-])s1`, the Potency was 10 µM (active). Same read-out and setting: then `COc1ccc(N2C(=O)/C(=C/c3ccco3)C(=O)NC2=S)cc1`, with 1.12 µM (active).

With `Fc1cccc(F)c1CN1CCN(Cc2c(F)cccc2F)CC1`, the “activity change, negative = inhibition” value is 6.32% (inactive). Still for that read-out and setting: in the case of `Cc1ccc(P(=S)(c2ccc(C)o2)N2CCOCC2)o1` it was 0.879% (inactive); in that of `Cc1cc2ccccn2c1C(C[N+](=O)[O-])c1c(F)cccc1Cl` (stereo not given), -12.9% (inactive); in that of `Cc1c(Oc2cc(NN3CCCCC3)c([N+](=O)[O-])cc2[N+](=O)[O-])cccc1[N+](=O)[O-]`, -7.33% (inactive). As for `CCN1C(=O)NC(=O)C2(CCCC2)C1=O`, the “activity change, negative = inhibition” value is -7.47% (inactive). The same measure, in the same setting: in the case of `CC(=O)c1c(O)n(C2CCCCCC2)c(=O)[nH]c1=O` it was 6.54% (inactive). On the same count and under the same terms, then `CC1=C(C(=O)Nc2ccccc2)SCCO1`, with -19.1% (inactive); and `CC1=C(C(=O)Nc2ccccc2)S(=O)(=O)CCO1`, with -0.941% (inactive).

For the compound `Cn1c(O)c(C=NCCN2CCNCC2)c(=O)n(C)c1=O`, the “activity change, negative = inhibition” value is -5.18% (inactive). `Cc1cccc(OP(=O)(Oc2cccc(C)c2)OC(c2ccccc2)C(F)(F)F)c1` (stereo not given): the “activity change, negative = inhibition” value is -15% (inactive). Regarding `CN1CCN(/N=C/c2c[nH]c3ccccc23)CC1`, the “activity change, negative = inhibition” value was -23.5% (inactive).

For the compound `CN1CCc2nc(SC(C(=O)O)c3ccccc3)c(C#N)c(-c3cccs3)c2C1` (stereo not given), the Potency was 31.6 µM (active).

Turning to `O=C(CCCn1c(=O)[nH]c2cc(Cl)ccc2c1=O)N1CCC2(CC1)OCCO2`, the “activity change, negative = inhibition” value is -5.01% (inactive).
